From PubChem BioAssay (NCATS) come the findings set out here.

SMILES strings stand for the structures. Results filed as inconclusive are left out. Activity calls are given as the source filed them. Unless noted, calls come from the whole dose curve; as a rule, active = well fitted inhibition curve with a large enough effect; inconclusive = small, poorly fitted or top-dose-only effect; inactive = flat fitted curve, though single readings scatter.

Assay [1] deals with Glutathione peroxidase 1 (Homo sapiens) (UniProt P07203). Put plainly: Primary qHTS Assay for Inhibitors of Recombinant Selenoprotein Glutathione Peroxidase 1 (GPX1) (AID 1845191). For activity, negative = inhibition: % is set by controls: 0 for no effect and ±100 for the full control effect. Note: nearly all actives have a fitted effect of over 65% in size. Put shortly: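 GR-coupled readout: NADPH consumption tracked by fluorescence, ex 340/em 450 nm, at t=0 and after 15 min at RT. Final mix 10 nM GPX1, 1 mM GSH, 0.5 mM CHP, 0.5 mM NADPH, 100 nM GR, 0.01% BSA, following 30 min enzyme–compound preincubation.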
Chain of Glutathione peroxidase 1 (Homo sapiens) (P07203 whole entry, looked up): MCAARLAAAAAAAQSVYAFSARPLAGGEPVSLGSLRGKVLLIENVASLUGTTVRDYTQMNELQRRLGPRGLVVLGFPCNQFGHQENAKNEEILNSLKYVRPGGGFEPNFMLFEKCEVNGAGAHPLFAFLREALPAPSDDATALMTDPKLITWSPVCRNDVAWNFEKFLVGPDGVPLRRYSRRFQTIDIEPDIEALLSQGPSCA
A general note: In qHTS, concentration-response curves come from the screen itself.

Assay [2] has as its target Phospholipid hydroperoxide glutathione peroxidase GPX4 (Homo sapiens) (UniProt P36969). Put plainly: Primary qHTS Assay for Inhibitors of Recombinant Selenoprotein Glutathione Peroxidase 4 (GPX4) (AID 1845192). Note: nearly all actives have a fitted effect of over 65% in size. Put shortly:
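Steps: GPX4 plus compound, 30 min RT; add GR/GSH/NADPH master mix; start with cumene hydroperoxide; read 340/450 nm fluorescence at 0 and 15 min. Finals were 200 nM GPX4, 1 mM GSH, 0.5 mM CHP, 0.5 mM NADPH, 100 nM GR.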

The nature of assay [3]: qHTS drug screen for cell cycle checkpoint inhibitors in PARPi-resistant BRCA-mutant ovarian cancer cell lines. (AID 1963452; calls by dose curve). Conditions: PEO1/OlaR viability, CellTiter-Glo luminescence, 96 h, stronger effect = lower value. Put shortly:
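PEO1, PEO4 and PEO1/OlaR ovarian cancer cells, 600 per well, exposed 96 h at 37C to a dilution series. Viability read by CellTiter-Glo luminescence, normalized to DMSO and empty wells; activity summarized as Z-AUC.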

Assay [4] in a line: qHTS profiling for inhibitors of Plasmodium falciparum proliferation (AID 504749).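 Note: 0% = DMSO vehicle and full inhibition = artemisinin control; nearly all actives have a fitted effect of over 60% in size.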 The settings on record: P. falciparum in erythrocytes, SYBR Green DNA, 72 h. Put shortly: (§1)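 SYBR Green fluorescence (ex 485 nm, em 535 nm) reports parasite DNA after 72 h compound exposure of infected red cells at 0.3% parasitemia, 2.5% hematocrit; signal normalized to 0.29 uM artemisinin and vehicle wells.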

Assay [5] has as its system 3D7. Described as above. Conditions: P. falciparum in erythrocytes, SYBR Green DNA, 72 h; series mostly up to 28.7 µM. In a few lines:
as §1

In assay [6] the test system is AA1029. Described as above. Conditions: P. falciparum in erythrocytes, SYBR Green DNA, 72 h; series mostly up to 28.7 µM. In a few lines: as §1
The test system of assay [7] is AS120. The description is as above. The settings on record: P. falciparum in erythrocytes, SYBR Green DNA, 72 h; series mostly up to 28.7 µM. In a few lines:
as §1

For assay [8], the system named is ATS189. The assay is described as above. Conditions: P. falciparum in erythrocytes, SYBR Green DNA, 72 h; series mostly up to 28.7 µM. In a few lines:
as §1

The subject of assay [9] is 7G8. The description is as above. The settings on record: P. falciparum in erythrocytes, SYBR Green DNA, 72 h; series mostly up to 28.7 µM. In a few lines:
as §1

Setting [10] is: measured here: PEO1 parental Z-AUC.
[11] abbreviates: at 28.7 µM (top of the series), parasite line A.
[12] abbreviates: at 28.7 µM (top of the series), parasite line B.
Where [13] appears, read: at 12.8 µM (top of the series), parasite line A.
Setting [14] is: at 12.8 µM (top of the series), parasite line B.

Chain of Phospholipid hydroperoxide glutathione peroxidase GPX4 (Homo sapiens) (P36969 whole entry, looked up): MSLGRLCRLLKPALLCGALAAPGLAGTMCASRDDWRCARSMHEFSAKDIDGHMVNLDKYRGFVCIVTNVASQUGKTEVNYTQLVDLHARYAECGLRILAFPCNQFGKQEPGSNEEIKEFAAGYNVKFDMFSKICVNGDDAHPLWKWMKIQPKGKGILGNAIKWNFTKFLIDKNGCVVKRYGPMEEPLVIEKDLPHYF

As to `CN(C(=O)c1c(O)c2ccccc2n(C)c1=O)c1ccccc1`, the Potency entry in assay [1], in assay [2], in assay [5], in [6], in assay [7] and in assay [8] was “inactive” in each case. For the same compound, the Z-AUC in assay [3] is 0.957 (inactive); in [3] (setting [10]), 0.533; in assay [3] (measured here: PEO4 Z-AUC), 0.496. Besides, the activity, negative = inhibition is 16.3% (inactive) in [4] (setting [11]) and 2.94% (inactive) in assay [4] (setting [12]).

In the case of `CCc1cccc(CC)c1NC(=O)CN(CC(=O)O)CC(=O)O`, the Potency entry in [1], in [2], in assay [5], in [9], in assay [6] and in [7] was “inactive” in each case. Besides, the Potency entry in [8] was “inactive”. Also, the activity, negative = inhibition was 1.37% (inactive) in assay [4] (setting [13]) and 6.7% (inactive) in assay [4] (setting [14]).

Turning to `Cc1onc(-c2ccccc2)c1-c1ccc(S(N)(=O)=O)cc1`, the Potency entry in [1], in assay [2], in assay [5], in assay [9], in assay [6] and in assay [7] was “inactive” throughout. Further, the Potency entry in assay [8] was “inactive”. In addition, the Z-AUC in assay [3] was -1 (inactive); in [3] (setting [10]), -0.334; in assay [3] (measured here: PEO4 Z-AUC) it was 0.0747. In assay [4] (setting [11]), the activity, negative = inhibition is -24.3% (inactive).

As to `Cc1ccccc1N=Nc1ccc(N=Nc2c(O)ccc3ccccc23)c(C)c1`, the Potency result in [1], in assay [2], in assay [5], in assay [9], in assay [6] and in assay [7] was “inactive” throughout. Also, the Potency entry in assay [8] was “inactive”. Besides, the results for the activity, negative = inhibition in assay [4] (setting [11]) and in assay [4] (setting [12]) were 3.72% (inactive) and 9.83% (inactive), respectively.

As to `COc1ccccc1Oc1c(NS(=O)(=O)c2ccc(C(C)(C)C)cc2)nc(-c2ncccn2)nc1OCCO`, the Potency result in assay [1], in assay [2], in assay [5], in assay [9], in assay [6] and in assay [7] was “inactive” each time. Also, in assay [8], the Potency result was “inactive”. Besides, the values for the activity, negative = inhibition in assay [4] (setting [11]) and in assay [4] (setting [12]) were -4.92% (inactive) and -14.6% (inactive), respectively.

As for `FC(F)(F)C(Cl)Br` (centres undefined), the Potency result in [1], in assay [2], in assay [5], in assay [9], in assay [6] and in [7] was “inactive” each time. Also, in assay [8], the Potency result is “inactive”. Also, the results for the activity, negative = inhibition in assay [4] (setting [11]) and in assay [4] (setting [12]) were 6.28% (inactive) and 10.7% (inactive), respectively.

Regarding `NC(N)=NS(=O)(=O)c1ccc(N)cc1`, the Potency entry in assay [1], in [2], in [5], in [9], in assay [6] and in assay [7] was “inactive” throughout. In addition, the Potency entry in assay [8] is “inactive”. In addition, the activity, negative = inhibition in [4] (setting [13]) was 8.93% (inactive); in assay [4] (setting [14]), 8.43% (inactive).

In the case of `CC(C(=O)O)c1ccc2c(c1)Cc1cccnc1O2` (centres undefined), the Potency result in assay [1], in assay [2], in assay [5], in assay [9], in assay [6] and in assay [7] was “inactive” throughout. The Potency entry in [8] is “inactive”. Also, the activity, negative = inhibition in assay [4] (setting [11]) was 5.68% (inactive); in assay [4] (setting [12]), -1.86% (inactive).

Regarding `O=S1(=O)OC(c2ccc(O)cc2)(c2ccc(O)cc2)c2ccccc21`, the Potency entry in assay [1], in [2], in [5], in [9], in [6] and in assay [7] was “inactive” throughout. In addition, in assay [8], the Potency result is “inactive”. Besides, the activity, negative = inhibition in assay [4] (setting [11]) is -0.266% (inactive); in assay [4] (setting [12]), 7% (inactive).

Turning to `CC(=O)NS(=O)(=O)c1ccc(N)cc1`, the Potency entry in assay [1], in [2], in assay [5], in [9], in [6] and in [7] was “inactive” throughout. Moreover, the Potency result in assay [8] is “inactive”. The activity, negative = inhibition in assay [4] (setting [11]) was 6.18% (inactive); in assay [4] (setting [12]), 10.5% (inactive).
